# Data taken from PubChem BioAssay (Tox21).
# Records with an inconclusive call do not appear. Where a call stands in place of a potency, no number is given. Activity calls are given as the source filed them. Calls come from the whole dose curve; as a rule, active = well fitted activation curve with a large enough effect in the repeat runs; inconclusive = weak or mixed curves; inactive = no such curve, though single readings can be large or run the other way. Starred links: 1 amine or outer side, 2 acyl side, 3 side chain; linkers in the order of their positions; H or OH if unused. Positions of bridges follow the written chain, without caps; N, C: chain ends. Non-standard residues stand in square brackets, D forms with d. Residues, ends and D or L forms follow the SMILES beside them. Chains are numbered I, II in the order given. Actinocin(9to1) = Cc1c2oc3c(C)ccc(C(=O)[*:1])c3nc-2c(C(=O)[*:2])c(N)c1=O; NMeV = CN[C@H](C(=O)O)C(C)C; Sar = CNCC(=O)O
# Biological target: Nuclear receptor subfamily 1 group I member 2 (Homo sapiens) (UniProt O75469)
# Assay: CYP3A4 induction through human pregnane X receptor (PXR) by small molecules, qHTS assay (AID 1346984); note: nearly all actives have a fitted effect of over 40% in size
# Details: DPX-2 HepG2 PXR, CYP3A4-luciferin luminescence, 24 h; series mostly up to 46.1 µM
# From the text: National Center for Advancing Translational Sciences [NCATS]
# NIH Chemical Genomics Center [NCGC]
# U.S. Environmental Protection Agency [EPA]
# National Institutes of Environmental Health Sciences [NIEHS]
# National Toxicology Program [NTP]
# The Pregnane X receptor (PXR), a ligand activated nuclear receptor plays a critical role in the regulation of genes involved in drug metabolism and transporters. Activation of PXR is responsible for unwanted adverse drug reactions. PXR binds xenobiotics and when compounds interact with PXR enhances the expression of CYP3A genes. Identifying the compounds with the potential for PXR activation and CYP3A4 induction can be of importance in improving the efficacy of drugs with less toxicity and avoiding drug-drug interactions.
# DPX-2 (Puracyp, Inc.) cell lines, used for screening against human PXR activation has HepG2 cells co-transfected with a PXR response element and a luciferase construct containing CYP3A4 promoter. Increase in luciferase activity can be used to identify the compounds that cause the induction of CYP3A4.
# DPX-2 cells were dispensed at 2,000 cells per well in 5uL of assay medium into white, solid-bottom 1536-well plates using a Multidrop Combi dispenser (Thermo Scientific). The assay plates were incubated at 37C for 5hr before transferring 23nL of test compounds dissolved in DMSO and positive control via Pintool station (Wako). The assay plates were incubated at 37C for 24hr. After 24hr compound treatment, 1uL of 3uM (final concentration) P450 substrate (P450-Glo CYP3A4 screening system with Luciferin-IPA, Promega) was added by a Flying Reagent Dispenser (FRD, Aurora Discovery). The assay plates were incubated for 3hr at 37C. Then 5ul One-Glo assay reagent (Promega) was added to each plate by an FRD and following 30 min incubation at room temperature, luciferase activity was quantified on a ViewLux plate reader (Perkin Elmer).
# Potency is the fitted concentration of half-maximal effect.
row,Structure (SMILES),Potency
1,Nc1nc(=S)c2[nH]cnc2[nH]1,inactive
2,CCn1cc(C(=O)O)c(=O)c2cc(F)c(N3CCNC(C)C3)c(F)c21 (stereo unspecified),inactive
3,NC(=Nc1ccccc1)Nc1ccccc1,inactive
4,N[C@@H]1CONC1=O,inactive
5,COc1nc(C)nc(Cl)c1NC1=NCCN1,inactive
6,CCOc1ccccc1C(N)=O,inactive
7,[Cl][In]([Cl])[Cl],inactive
8,CC(=O)OCC1=C(C(=O)O)N2C(=O)[C@@H](NC(=O)Cc3cccs3)[C@H]2SC1,inactive
9,OCC(CO)N[C@H]1C[C@](O)(CO)[C@@H](O)[C@H](O)[C@H]1O,inactive
10,CC(=O)O[C@]1(C(C)=O)CC[C@H]2[C@@H]3C[C@H](C)C4=CC(=O)CC[C@]4(C)[C@H]3CC[C@@]21C,inactive
11,CN(C)c1ccc2nc3ccc(=[N+](C)C)cc-3sc2c1,inactive
12,Cc1ccc(-c2cc(C(F)(F)F)nn2-c2ccc(S(N)(=O)=O)cc2)cc1,14.1 µM (active)
13,O=C1OC2(c3ccc(O)cc3Oc3cc(O)ccc32)c2ccccc21,14.1 µM (active)
14,CC(=O)N[C@@H](CS)C(=O)O,inactive
15,O=S(=O)(O)c1ccc2nc(-c3ccccc3)[nH]c2c1,inactive
16,NNCCc1ccccc1,inactive

row,Structure (SMILES),Potency
1,CC(C)(C)NCC(O)c1cc(O)cc(O)c1 (stereo unspecified),inactive
2,CCC(C)(Oc1ccc(C2(c3ccc(OC(C)(CC)C(=O)O)cc3)CCCCC2)cc1)C(=O)O (stereo unspecified),inactive
3,"Cc1c2oc3c(C)ccc(C(=O)N[C@@H]4C(=O)N[C@H](C(C)C)C(=O)N5CCC[C@H]5C(=O)N(C)CC(=O)N(C)[C@@H](C(C)C)C(=O)O[C@@H]4C)c3nc-2c(C(=O)N[C@@H]2C(=O)N[C@H](C(C)C)C(=O)N3CCC[C@H]3C(=O)N(C)CC(=O)N(C)[C@@H](C(C)C)C(=O)O[C@@H]2C)c(N)c1=O (I: T[dV]P[Sar][NMeV] / II: T[dV]P[Sar][NMeV]; ester I:1-I:C, II:1-II:C; linker I:N-II:N via Actinocin(9to1))",inactive
4,COC(c1ccccc1)(c1ccccc1)[C@H](Oc1nc(C)cc(C)n1)C(=O)O,inactive
5,NCCCCCC(=O)O,inactive
6,CCN(CC)C(=O)Nc1ccc(OCC(O)CNC(C)(C)C)c(C(C)=O)c1 (stereo unspecified),inactive
7,COc1ccc(Cc2cnc(N)nc2N)cc1OC,inactive
8,CC(C)CCOC(=O)c1ccc(N(C)C)cc1,inactive
9,O=C1NCC2(CCN(CCc3ccccc3)CC2)O1,inactive
10,CCCNC(C)C(=O)Nc1ccccc1C (stereo unspecified),inactive
11,O=c1n(CC2CO2)c(=O)n(CC2CO2)c(=O)n1CC1CO1 (stereo unspecified),inactive
12,CC[C@H]1CN2CCc3cc(OC)c(OC)cc3[C@@H]2C[C@@H]1C[C@H]1NCCc2cc(OC)c(OC)cc21,inactive
13,COc1cc(C(=S)N2CCOCC2)ccc1O,inactive
14,CC(C)CCCCCCc1ccc(O)cc1,inactive
15,Cc1ccnc2c1NC(=O)c1cccnc1N2C1CC1,inactive
